Experimental data reported in PubChem BioAssay (NCI).
Compounds without any hit were thinned out: in the full panel of roughly 79,000, 15% have a hit. Active and inactive are the calls of the source. Rule as the data show it: active = growth inhibition above about 70%; inactive = the rest.

Test: NCI Yeast Anticancer Drug Screen. Data for the rad52 strain (AID 147);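 also: 0% = growth of vehicle-treated control cultures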
Details: S. cerevisiae rad52 mutant growth inhibition, active compounds read high
Protocol: Growth inhibition of yeast strains with defined genetic alterations is measured as a screen for potential anti-cancer activity. Selected strains with alterations in DNA damage repair or cell cycle control were exposed to compounds and growth inhibition was measured relative to vehicle treated controls. The strain used in this assay is rad52

Measured: growth inhibition

C(=Nc1ccc(-c2cc(-c3ccccc3)nc3ccc4ccccc4c23)cc1)c1ccccc1
active: at 100.0 µM 76%
inactive: at 1.2 µM 34% | at 3.7 µM 40% | at 11.0 µM 37% | at 33.0 µM 53%

CNCCCNc1c2ccccc2nc2cccc([N+](=O)[O-])c12
active: at 1.2 µM 83% | at 3.7 µM 85% | at 11.0 µM 90% | at 33.0 µM 94% | at 100.0 µM 96%

Nc1cc(N)c(N=Nc2cccc3c(S(=O)(=O)O)cccc23)cc1N=Nc1cc([N+](=O)[O-])ccc1O
inactive: at 1.2 µM 32% | at 3.7 µM 26% | at 11.0 µM 17% | at 33.0 µM -23% | at 100.0 µM 56%

Cc1cc(-c2cc(C)c(O)c(C(C)(C)C)c2)cc(C(C)(C)C)c1O
inactive: at 1.2 µM -37% | at 3.7 µM -34% | at 11.0 µM -17% | at 33.0 µM 48%
active: at 100.0 µM 75%

Brc1ccccc1-c1ncc(-c2ccccc2)o1
inactive: at 1.2 µM -7% | at 3.7 µM -3% | at 11.0 µM 19% | at 33.0 µM 42% | at 100.0 µM 55%

CCc1cc(O)c(Cl)c(C)c1Cl
active: at 100.0 µM 75%
inactive: at 1.2 µM -5% | at 3.7 µM 6% | at 11.0 µM -8% | at 33.0 µM 14%

CN(C)CCOC1(Cc2ccc(F)cc2)CCC(C(C)(C)C)CC1 (stereo not given)
inactive: at 1.2 µM 8% | at 3.7 µM 5% | at 11.0 µM -4% | at 33.0 µM 7%
active: at 100.0 µM 98%

COc1cc(C2SCC(=O)N2c2ccc(-c3ccc(-n4c(-c5ccccc5)nc5ccccc5c4=O)cc3)cc2)ccc1O (stereo not given)
inactive: at 1.2 µM -2% | at 3.7 µM 0% | at 11.0 µM 2% | at 33.0 µM 6% | at 100.0 µM 16%
